Measured values reported in PubChem BioAssay (NCATS).
Records with an inconclusive call do not appear. A call without a number means that no potency is given here. Calls of active or inactive are those of the source. The call rests on the fitted dose curve.

assay: Validation screen for inhibitors of Lassa infection (AID 463096); conditions: Lassa virus infection, cell-based; series mostly up to 46.1 µM
Potency means the concentration at half of the fitted maximal effect.

SMILES | Potency
NC(=O)NO | inactive
Cc1cn([C@H]2C=C[C@@H](CO)O2)c(=O)[nH]c1=O | inactive
CN1CCN(C2=Nc3ccccc3Oc3ccc(Cl)cc32)CC1 | inactive
CN1CCN(C2=Nc3cc(Cl)ccc3Nc3ccccc32)CC1 | inactive
Cc1[nH]c(=O)c(C#N)cc1-c1ccncc1 | inactive
CC(C)NCC(O)COc1ccc(CCOCC2CC2)cc1 (stereo unspecified) | inactive
CN/C(=C\[N+](=O)[O-])NCCSCc1ccc(CN(C)C)o1 | inactive
CCN(CC)C(=S)SSC(=S)N(CC)CC | 10 µM (active)
CC(C)(C(=O)O)c1ccc(C(O)CCCN2CCC(C(O)(c3ccccc3)c3ccccc3)CC2)cc1 (stereo unspecified) | inactive
NNCCc1ccccc1 | inactive
Cc1oncc1C(=O)Nc1ccc(C(F)(F)F)cc1 | inactive
CC(=O)N[C@@H](CS)C(=O)O | inactive
CC(C)[N+](C)(CCOC(=O)C1c2ccccc2Oc2ccccc21)C(C)C | inactive
COC(=O)Nc1nc2ccc(C(=O)c3cccs3)cc2[nH]1 | inactive
Nc1nc2c(ncn2COC(CO)CO)c(=O)[nH]1 | inactive
NC12CC3CC(CC(C3)C1)C2 | inactive

SMILES | Potency
CC(C)C(=O)Nc1ccc([N+](=O)[O-])c(C(F)(F)F)c1 | inactive
COC(=O)[C@H]1[C@H]2C[C@@H]3c4[nH]c5cc(OC)ccc5c4CCN3C[C@H]2C[C@@H](OC(=O)c2cc(OC)c(OC)c(OC)c2)[C@@H]1OC | 7.94 µM (active)
N=c1nc(N2CCCCC2)cc(N)n1O | inactive
O=C1c2c(O)ccc(O)c2C(=O)c2c(NCCNCCO)ccc(NCCNCCO)c21 | 0.282 µM (active)
CC(=O)CCCCn1c(=O)c2c(ncn2C)n(C)c1=O | inactive
CN(C)c1nc(N(C)C)nc(N(C)C)n1 | inactive
O=C(C1CCCCC1)N1CC(=O)N2CCc3ccccc3C2C1 (stereo unspecified) | inactive
O=C1CCC(N2C(=O)c3ccccc3C2=O)C(=O)N1 (stereo unspecified) | inactive
O=C(c1ccccc1)c1ccc2n1CCC2C(=O)O (stereo unspecified) | inactive
N[C@@H]1CONC1=O | inactive
CCCN(CCC)CCc1cccc2c1CC(=O)N2 | inactive
CCN(CC)CCNC(=O)c1cc(Cl)c(N)cc1OC | inactive
CC1=NS(=O)(=O)c2cc(Cl)ccc2N1 | inactive
Cc1ccccc1N1C(=O)c2cc(S(N)(=O)=O)c(Cl)cc2NC1C (stereo unspecified) | inactive
COc1ccccc1OCC(O)CN1CCN(CC(=O)Nc2c(C)cccc2C)CC1 (stereo unspecified) | inactive
